This note sets out measurements from the supplement of paper PMC6555819.

In the test the test system is VDR:RXRa (NR concentration 270 nM, RXRa partner concentration 90 nM). The experiment in a line: PBM binding z-score (relative to random genomic background probes); higher = stronger binding; sequences stand for … in GC…GCGATTGACAGCGTAGAATGAAGG
On the procedure: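 Protein-binding microarray (Agilent 4x180K custom design, double-stranded 60-nt probes: 5' GC cap, 34-nt variable region, 24-nt constant primer region; full probe sequence given). Purified or IVT nuclear receptor:RXRα heterodimers (3:1 NR:RXRα, mostly 270:90 nM) or homodimers were incubated for 1 h in PBS with 2% milk and no ligand, then detected with Alexa488 antibodies. Fluorescence from o1-orientation probes (~5 replicates averaged) was converted to z-scores against 500 random hg19 background probes. Variable regions are seed direct-repeat (DR0–DR5) sites, all their single-nucleotide variants and half-site ablations.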
In the case of CCAGACAGGTGAGACGGTAACTCAGCCTCGATTA, the PBM binding z-score was -0.29. On to TAGCCTAGGTCAGTGGGCCAGTATAGTACGCATC, for which the PBM binding z-score was 0.148. Under GATACAGGGTCAGCTAGAGGCCAGCGTATGGAAA stands 3. Under TCTTGTAGATCAAGCATGTTAAGAAAGCCTGAGT stands 0.348; under GCGACTGGGGCATCAGCAGGTTACCATAACTTAA, 0.0367. CGAACTAGGTCAAGGACAGTGACTCTCCGCACGC: the PBM binding z-score was determined as 1.19. Under ACTATTAGTTGAAACGAGGGCAACCGATAGGTTG stands 1.63; under CCTTACGGGTCACTAGGTTATAGCACGACGAGCG, 3.38.

As to TATACAGGGTCAAGGGCCAGAGTACGAATGTCGA, the PBM binding z-score is 4.43.

In the case of CGAACTAGGTCATCCAGGACAGTGCATACATTGA, the PBM binding z-score is 4.69. The sequence ACTAGCAGGCCAAGTTTGCGTCACTCAAACAAAG yielded a PBM binding z-score of -0.321. Under CTACCAAGGAGAACAAGGTCGTTGATTACTATTC stands 1.56; under CCTCGGAGGACAACAGGAGGTCACAGCTGCCAGA, 3.53; under GCTAGTTGGTCAGTAAAAGGTCGCACACCGGTCG, 1.39. Under ACTATTAGTTGACTTAGGGCAACTGATACGACGC stands 0.239.

Regarding CAAACTAGGGCAAGGTCAAAGTCGGTTTGTGCCA, the PBM binding z-score amounted to 4.44. Under CCGACTGGCGCAGAAAGGTTACCATACCATCCGG stands 0.29; under CCTACCGGGCCAAAGGTCATTGATTCCAATGCTC, 4.8; under AACGAAAGGTCGAGGTGAGTATAGAGAAAGGGAA, 2.85. Under TTACCAACGTGAAGGTCGTTGATCCCTCTGTAGA stands 1.09; under TTACCAAGGTGAAAGGGCGTTGATGCACGCCTTG, 0.61; under ATCGAAAGGTCGAAGCTGAGTATACCCACCCGAA, 2.47. Under AGTCAAAGTTCACTAGGTAGCGTAAGATTCAGCT stands 3.56; under CCAGACAGGTGAAGGGTAACTCAGTCTGGTACGC, -0.111. With TCTAATTGGTCACGGAGGTCACACACGACGGGTA, the PBM binding z-score stood at 6.1.

The sequence CCTTACGGGTCAAGGTTATTGCACGGGTGGTACG returned a PBM binding z-score of 3.42.

Take CCTACTGGGCCATTAGGTCATTGATATCAACGTT: the PBM binding z-score was determined as 1.47. Under CAAACTAGGTCAAGAGGTCAAGGTCCGCTTCCCG stands 5.53. Under CCGACTGGGGCCTAAGGTTACCATAAGCCAGCCC stands -0.158; under CCTACTGGGCCAAGGTCATGGATCAGTCAAAGCA, 3.05. Under CCTTACGGGTCACGAGGTTATTGCACGACGAGCG stands 5.3. CCTACTGGGCCAAAGGTCAATGATTCCAATGCTC returned a PBM binding z-score of 4.04. Under CTCGAAAGGACGGTTGAGGTGAGTATACGGATAA stands -0.266; under CATACAGGGTCTGCTAGGCCAGAGTAGGGACGGC, -0.426; under TAGCCTAGGTCAGATCGGGCCAGTGTACGCTATA, 0.494.

On to TCGTGTAGGTTAGGGGCATTCAGAATGGCGTCGA, for which the PBM binding z-score was found to be 0.914. Turning to TCATATAGGTAAAGGTGACAGTCGAACGATATGA, the PBM binding z-score amounted to 0.874. Under CCTATTAGTTGGCCATAAGGGCAACCGAAGCTCG stands 0.196; under CATTACGGGTCAAGGTTATAGCACGGGTGGTACG, 3.96. AACACAGGGTCATCGTAGGCCAGAGTACGCACAG registered a PBM binding z-score of 5.15.
